MsrA inhibitor: bovine MsrA inhibition. purified bovine MsrA, absorbance read-out. 360,000 compounds, 0.75% hits. inhibition, % at 15.5 µM. AID 651718; in the data active means inhibition above about 4.5%;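 further: 0% = vehicle wells with enzyme and 100% = reference inhibitor wells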
MsrA act: activates bovine MsrA enzyme | 360,000 compounds, 0.3% hits | AID 602163 | purified bovine MsrA, absorbance read-out | activation, % at 10.6 µM; in the data active means activation above about 7.5%;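 further: 0% = vehicle and 100% = reference activator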
HTR2A ag: activates the mouse 5-HT2A serotonin receptor. CHO-K1 mHTR2A beta-arrestin complementation, luminescence; percent of 30 µM serotonin response. activation, % at 7.6 µM. 360,000 compounds, 0.66% hits. AID 624169;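 active means activation above a run cutoff, the mean activation of all tested compounds plus 3 SD, cut at about 14% in these data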;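 further: 0% = plate median of compound wells and 100% = 30 µM serotonin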
GC-A act: GC-A (human) enzyme activation | activation, % at 10 µM | 370,000 compounds, 0.14% hits | AID 1671463 | HEK293 GC-A cells, cGMP TR-FRET, EC30 ANP; 0% at EC30 ANP, 100% saturating ANP | P16066; in the data active means activation above about 40%
NPR2 activator: GC-B (human) receptor activation; P20594; HEK293-GC-B cells, CNP EC30, cGMP TR-FRET; 0% at EC30 CNP, 100% saturating CNP; activation, % at 10 µM; 370,000 compounds, 0.11% hits;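 active means activation at 10 µM reaching about 35% in either raw or pattern-adjusted values, limit read from the data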
MsrA act confirm: bovine methionine sulfoxide reductase A activation confirmed | shares compounds with MsrA act | purified bovine MsrA, absorbance read-out | activation, % at 10.6 µM | 1,000 compounds, 12% hits; in the data active means activation above about 4%;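 further: enzyme coupled to thioredoxin and thioredoxin reductase with NADPH; 0% = vehicle wells and 100% = reference activator wells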
* = called active by the depositor. Sampled rows, rich in hits. Any-hit rate of the full collection: about 1.8%.

How did COC(=O)c1sccc1NC(=O)CN1CCN(c2ccc(F)cc2)CC1 do in these assays?
MsrA inhibitor: 0; MsrA act: 9.1*; HTR2A ag: -7; GC-A act: -8; NPR2 activator: 0; MsrA act confirm: 3

How did O=C(CCl)N1c2ccccc2Sc2c1ccc1ccccc21 do in these assays?
MsrA inhibitor: 1; MsrA act: -4; HTR2A ag: -2; GC-A act: -8; NPR2 activator: 1

How did Nn1c(SCC(=O)NC2CCCCC2)nnc1-c1cc(-c2ccccc2)n[nH]1 do in these assays?
GC-A act: -5; NPR2 activator: -5

How did Cc1cc(=O)[nH]c(NN=Cc2c(Cl)cccc2Cl)n1 do in these assays?
MsrA inhibitor: 1; MsrA act: 5; HTR2A ag: -5; GC-A act: 0; NPR2 activator: -3

How did CN(C)C(=O)c1cccc(-c2cc(NC=O)c3ncc(-c4ccc(F)c(Cl)c4)n3c2)c1 do in these assays?
MsrA inhibitor: 1; MsrA act: 9.3*; HTR2A ag: 4; GC-A act: -6; NPR2 activator: 16; MsrA act confirm: 1

What do the screens show for `CCOc1ccc(NC(C(=O)Nc2cccc(C(C)=O)c2)c2ccccc2)cc1` (stereo not given)?
MsrA inhibitor: 1; MsrA act: 9.5*; HTR2A ag: 0; GC-A act: 0; NPR2 activator: 0; MsrA act confirm: 10*

Results for Cc1c(C#N)c(N=CN(C)C)c(C(=O)c2ccc(Br)cc2)n1-c1ccccc1 ?
MsrA inhibitor: 2; MsrA act: 1; HTR2A ag: 0; GC-A act: -35; NPR2 activator: -19

Results for COc1cccc(C(=O)Nc2cccc3ccccc23)c1 ?
MsrA inhibitor: 1; MsrA act: 20*; HTR2A ag: 0; GC-A act: -2; NPR2 activator: 6; MsrA act confirm: -1

What do the screens show for `COc1cc(/C=N/NC(=O)c2ccc3nc[nH]c3c2)ccc1O`?
MsrA inhibitor: 4; MsrA act: -4; HTR2A ag: 3; GC-A act: 2; NPR2 activator: 0

What do the screens show for `N#CC(c1nc2ccccc2nc1N1CCCC1)S(=O)(=O)c1cccs1` (stereo not given)?
MsrA inhibitor: 3; MsrA act: 10.0*; HTR2A ag: -1; GC-A act: -2; NPR2 activator: -4; MsrA act confirm: -3

Results for CCc1noc(C)c1C(=O)N1CCN(S(=O)(=O)c2ccc(Cl)cc2)CC1 ?
MsrA inhibitor: 0; MsrA act: 0; HTR2A ag: -5; GC-A act: 0; NPR2 activator: -3

How did Cc1cc(F)ccc1C(=O)N1CCC(Oc2cccnc2)CC1 do in these assays?
GC-A act: 2; NPR2 activator: 5

How did Cc1ccc(-c2nnc3n2N=C(c2ccc4ccccc4c2)CS3)cc1 do in these assays?
GC-A act: -4; NPR2 activator: 1

How did N#Cc1cccc(NC(=O)OC2CCC23CCC(c2ccccc2)CC3)c1 (stereo not given) do in these assays?
GC-A act: 0; NPR2 activator: -2

What do the screens show for `O=C(N/N=C/C=C/c1ccccc1)c1cccc(Br)c1`?
MsrA inhibitor: 4; MsrA act: -1; HTR2A ag: -6; GC-A act: -3; NPR2 activator: -6

What do the screens show for `CCSc1oc(-c2ccccc2)nc1S(=O)(=O)c1ccccc1`?
MsrA inhibitor: 1; MsrA act: 0; HTR2A ag: -2; GC-A act: -3; NPR2 activator: -2

How did COc1cc(C(C)=O)ccc1OCC(O)CNCC1(N2CCCCC2)CCCCC1 (stereo not given) do in these assays?
MsrA inhibitor: 1; MsrA act: 19*; HTR2A ag: -2; GC-A act: -7; NPR2 activator: 6; MsrA act confirm: 0

How did O=C(Nc1cccc(C(=O)O)c1)Nc1cccc2ccccc12 do in these assays?
MsrA inhibitor: 0; MsrA act: 8.3*; HTR2A ag: 2; GC-A act: 5; NPR2 activator: 1; MsrA act confirm: -1

What do the screens show for `CC(=O)c1c(C)nc(-c2cccc([N+](=O)[O-])c2)n1O`?
MsrA inhibitor: 1; MsrA act: -6; HTR2A ag: -5; GC-A act: 0; NPR2 activator: -2

How did CN(C)CCNC(=O)c1cccc(-c2cnc3c(NC=O)cc(-c4ccc(S(C)(=O)=O)cc4)cn23)c1 do in these assays?
MsrA inhibitor: 1; MsrA act: 8.0*; HTR2A ag: 5; GC-A act: 3; NPR2 activator: -2; MsrA act confirm: 0

From PubChem BioAssay
